PubChem BioAssay
A number with no mark means an inactive call. The rule behind the calls is not given here.

target: Pantothenate synthetase (Mycobacterium tuberculosis (strain ATCC 25618 / H37Rv)) (UniProt P9WIL5); assay: Coupled enzyme confirmation of inhibitors against recombinant Mtb PanC (AID 375); details: coupled enzyme assay; at 10 µM, stronger effect = higher value;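 note: 0% = full reaction with vehicle and 100% = no enzyme background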
Sequence (P9WIL5 whole entry, looked up): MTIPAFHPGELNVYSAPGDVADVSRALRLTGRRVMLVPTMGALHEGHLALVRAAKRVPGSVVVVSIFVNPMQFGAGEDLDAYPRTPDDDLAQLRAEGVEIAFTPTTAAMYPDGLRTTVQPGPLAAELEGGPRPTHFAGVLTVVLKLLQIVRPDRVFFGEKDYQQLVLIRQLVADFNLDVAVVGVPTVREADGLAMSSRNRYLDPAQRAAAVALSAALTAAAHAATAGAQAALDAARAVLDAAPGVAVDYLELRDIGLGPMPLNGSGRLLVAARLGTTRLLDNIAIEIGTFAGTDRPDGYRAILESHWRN

Point of comparison: CC12CN3CCN(CC(C3)C1(O)CN1CCCCC1)C2 (stereo not given), inhibition 0%. Against it:
- COCCn1c(=NC(=O)CSC(C)=O)sc2cc(F)ccc21 — higher, 12%
- Cc1ccc2ncnc(NCCCN3CCOCC3)c2c1 — higher, 1%
- CN1CCN(C(=O)c2ccccc2N(Cc2ccccc2)S(C)(=O)=O)CC1 — the same, 0%
- Cc1cc2c(c(=O)n1C)C(Cc1ccccc1)C(C#N)=C(N)O2 (stereo not given) — higher, 3%
- Clc1ccc(OCc2nnc(SCCN3CCCCC3)n2Cc2ccco2)cc1 — the same, 0%
- CCOc1ccc(S(=O)(=O)N(C)C)cc1-c1nc2c(C(C)(C)C)nn(C)c2c(=O)[nH]1 — the same, 0%
- C=CCn1c(SCC(=O)c2ccc(OC)cc2)nnc1C(C)NC(=O)c1cccs1 (stereo not given) — the same, 0%
- CCOC(=O)CN1CC23C=CC(O2)C(C(=O)NCc2ccc(F)cc2)C3C1=O (stereo not given) — the same, 0%
- Cn1c(=O)c2c(nc3sccn32)n(C)c1=O — the same, 0%
- CN(C)C(=O)CN(c1ccc(F)c(Cl)c1)S(C)(=O)=O — higher, 5%
- CCC(C)c1ccc(NC(=O)C2CC2)cc1 (stereo not given) — the same, 0%
- O=C(NC1CCCCC1)c1ccc(S(=O)(=O)N2CCCCC2)cc1 — the same, 0%
- Cc1cccc(NC(=O)CN(C)S(=O)(=O)c2ccccc2)n1 — higher, 7%
- NC(=O)CSCc1ccc(Br)cc1 — the same, 0%
- COCCNC(=O)c1ccc(CS(=O)(=O)c2ccc(OC)cc2)o1 — the same, 0%
- Cc1cccc(OCC(=O)Nc2ccccc2N2CCN(C(=O)C(C)C)CC2)c1C — higher, 5%
- Cn1c2ccc(F)cc2c2ncn(CCN3CCOCC3)c(=O)c21 — higher, 6%
- Cc1ccc(N=Cc2ccc(O)cc2O)cc1F — the same, 0%
- CCCCn1c(SCc2ccc(Cl)cc2)nc2c1c(=O)[nH]c(=O)n2C — higher, 6%
- CCCN(CCO)Cc1cccc(Br)c1 — higher, 3%
- COc1ccc(CCNC(=O)CSCc2n[nH]c(=O)[nH]2)cc1OC — the same, 0%
- Oc1ccc(Nc2nc(-c3ccc(O)cc3)cs2)cc1 — higher, 2%
- COc1ccc(OC)c(NS(=O)(=O)Cc2ccccc2)c1 — the same, 0%
- COC(=O)c1cc(OC)c(OC)cc1NC(=O)CC1CCCCC1 — higher, 1%
- O=C(C1CC1)N(Cc1ccco1)c1nc(-c2ccccc2)cs1 — higher, 1%
- COc1ccc(C)cc1S(=O)(=O)N(CC(=O)O)c1ccccc1 — the same, 0%
- O=S(=O)(Nc1ccc2c(c1)OCO2)c1ccc(Br)s1 — the same, 0%
- CC(C)[N+](C)(CCOC(=O)C1c2ccccc2Oc2ccccc21)C(C)C — the same, 0%
- CC(=O)N(C(C)=O)c1c(C#N)c(C)n(-c2ccccc2)c1C(=O)c1ccccc1 — the same, 0%
- CCc1cc2c(CN3CCN(CCO)CC3)cc(=O)oc2cc1O — the same, 0%
- Cc1ccc(-c2nnc(SC(C)C#N)n2N)cc1 (stereo not given) — higher, 3%
- COc1nc(OC)nc(N2CCC(C(=O)NCc3cccs3)CC2)n1 — the same, 0%
- CCOC(=O)N1CCC(NC(=O)c2cc(C(=O)NC3CCCC3)ccc2CO)CC1 — higher, 1%
- CCOC(=O)c1cccc(NC(=O)CCn2nnc3ccccc32)c1 — the same, 0%
- CCOC(=O)CN1C(=O)C2(OCCCO2)c2ccccc21 — higher, 1%
- Cc1cc(C)c(NC(=O)Cn2cc3c(n2)CCCC3)c(C)c1 — the same, 0%
- Cc1nnc(SCC(=O)N2CCC(C(=O)Nc3nccs3)CC2)n1Cc1ccccc1 — the same, 0%
- CCSc1nc2ccccc2n1CCC(=O)O — the same, 0%
- Cc1cccnc1NC(=O)CCCN1C(=O)c2ccccc2C1=O — the same, 0%
